We go through 36 molecules from PubChem BioAssay (NCI).

The structures appear in SMILES notation. Values joined by “and” are separate entries in the source; they are usually repeats but may differ in a detail not shown here. Identical values can stand only once. About 83,000 compounds went through this panel and 20% of them were active in at least one assay; those are over-represented in the sample as a whole.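 In brief: 96-well plates, 48 h treatment, single concentration, percent growth endpoint.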 Active and inactive are the calls of the source.

For the first test, the system named is SNB-75 CNS. The experiment in a line: NCI-60 one-dose screen, 48 h (100 = growth as untreated, 0 = no growth, -100 = all killed). Particulars: 1 µM. Here is the method:
Growth inhibition of the SNB-75 human tumor cell line is measured as a screen for anti-cancer activity. Cells are grown in 96 well plates and exposed to the test compound for 48 hours. Compounds are tested at a single concentration, which is 10^-5 M for most compounds. The reported endpoint is percent growth (GI% or GIPRCNT), where numbers from 0 - 100% represent growth inhibition, and numbers from -100% - 0 represent cell death. For example, a value of 40 represents 60% growth inhibition. A value of 0 means no net growth occurred over the course of the experiment. A value of -40 indicates 40% of cells at the beginning of the experiment died by the end of the experiment. A value of -100 means all cells are dead at the end of the experiment.
NCI-60 Human Tumor Cell Lines Screen was performed using the standard one-dose NCI protocol, which is described in more detail at https://dtp.cancer.gov/discovery_development/nci-60/default.htm.
Compounds with GIPRCNT values below 10 were considered active. Activity score was based on GIPRCNT using the following formula: […]
Score is 0 for GIPRCNT values of 100 or above, 50 for GIPRCNT values of 0, and 100 for GIPRCNT values of -100.
On to `CNC(=O)c1cc(Oc2ccc(CC(=O)Nc3cc(C(C)(C)C)nn3C)cc2)ccn1`, for which the growth is 51.3% (inactive).

The same test, now with this note: 10 µM.
On to `CNC(=O)c1cc(Oc2ccc(CC(=O)Nc3cc(C(C)(C)C)nn3C)cc2)ccn1`, for which the growth is 68% (inactive).
On the same count and under the same terms, for `O=C(O)c1sccc1O` the value was 84.6% (inactive); for `Cc1[nH]c(-c2nc3ccccc3[nH]2)c(C)c1C(=O)NC(C)C1CCCCC1` (stereo not given), 79.6% (inactive).

The test is the same for the next values; noted with them: 10 µM unless noted.
For the molecule `OCCN1CCN(CCO)CC1`, the growth is 111% (inactive) and 83.4% (inactive) and 96.1% (inactive).
With `Clc1ccc(NC(Nc2ccc(Cl)cc2)C(Cl)(Cl)Cl)cc1`, the growth is 79.2% (inactive) and 105% (inactive).
For `CC(=O)NC(Cc1ccccc1)C(=O)Oc1ccc2ccccc2c1` (stereo not given), the growth was 84.3% (inactive) and 78.1% (inactive).
Consider `COC(=O)[C@H]1CCCN1C(=O)C1CCCN1C(=O)[C@@H](Cc1ccccc1)NC(=S)Nc1cc(C(F)(F)F)cc(C(F)(F)F)c1` (stereo not given in full), for which the growth is 85.4% (inactive) and 73.3% (inactive).
Take `CNc1cc(-c2cccc(OC(F)(F)F)c2)nc2ccc(N3CCCC3)cc12`: the growth is 107% (inactive) and 76.5% (inactive).
For `CCOC(=O)c1c(C)oc(C)c(C(=O)OCC)c1=O`, the growth is 96.5% (inactive) and 99.5% (inactive).
For `Nc1ncnc2c1ncn2C1CC(O)C(CO)O1` (stereo not given), the growth was 89.7% (inactive) and 92.9% (inactive).
In the case of `Cc1nn(-c2ccc(Cl)cc2)c2ncnc(N/N=C/c3ccccc3O)c12`, the growth is -15.1% (active) and 35.9% (inactive).
On the same count and under the same terms, for `NC(=O)C1CC2C=CC1C2` (stereo not given) the value was 87% (inactive) and 93.8% (inactive).
`CCN(CC)CCNc1ccc(C)c2sc3ccccc3c(=O)c12` (tested in a mixture with another compound): the growth is 25.6% (inactive) and 51% (inactive).
As for `C=C1C(=O)O[C@H]2[C@H]1CC/C(COC(=O)NC1CCC(O)CC1)=C\CC[C@@]1(C)O[C@@H]21` (stereo not given in full), the growth is 71% (inactive) and 71.7% (inactive).
Turning to `Nc1nc2ncc(CNc3ccc(C(=O)N[C@@H](CCc4nn[nH]n4)C(=O)O)cc3)nc2c(=O)[nH]1`, the growth was 87.4% (inactive) and 97.4% (inactive).
With `Cc1n[nH]c(=O)n(/N=C\c2c[nH]c3ccccc23)c1=O`, the growth is 84% (inactive).
For the molecule `CCCCCCCCCCCCCCCCOc1ccc(C)cc1`, the growth is 104% (inactive).
In the case of `CN(C)CCC(=O)c1ccc(Cl)cc1`, the growth was 78.6% (inactive) and 114% (inactive).
The same measure, in the same setting: for `CC(C)Oc1ccc2cc(-c3nn(CC4CCNCC4)c4ncnc(N)c34)ccc2c1` the value was 59% (inactive) and -38.7% (active).
On the same count and under the same terms, for `O=C(CN1CCN(c2cc3c(cc2F)c(=O)c(C(=O)O)cn3C2CC2)CC1)Nc1ccc(Cl)cc1` the value was 79.7% (inactive); for `O=Nc1ccc(O)cc1`, 95.6% (inactive); for `O=C(Cc1cccc2ccccc12)N/N=C/c1ccc2c(c1)CCC2`, 80.2% (inactive).
Same read-out and setting: then `Nc1cc(-c2cccc(OC(F)(F)F)c2)nc2ccc(N3CCCC3)cc12`, with 29.7% (inactive) and 34.7% (inactive).
In the case of `COc1cc(NS(C)(=O)=O)ccc1Nc1c2ccccc2nc2c(C)cccc12`, the growth is -7.95% (active) and -6.77% (active).
On to `CC(/C=N/N1C(=O)c2ccccc2C1=O)c1ccccc1` (stereo not given), for which the growth was 83% (inactive).
On to `CC1=C(/C=C/C(C)=C/C=C/C(C)=C/C=N/NC(=S)NC(=S)N/N=C/C=C(C)/C=C/C=C(C)/C=C/C2=C(C)CCCC2(C)C)C(C)(C)CCC1`, for which the growth is -4.78% (active) and -40% (active).
Same read-out and setting: for `Cc1ccc(NCSc2ccc(Cl)cc2)cc1` the value was 86% (inactive) and 91.7% (inactive); for `Cc1cc(N=Nc2ccc(C)c(N=Nc3cc(C)c(N)cc3N)c2)c(N)cc1N`, 78% (inactive) and 72.7% (inactive); for `CNC(=O)c1cccnc1`, 92.5% (inactive).
Turning to `CC1=C(/C=C/C(C)=C/C=C/C(C)=C/C(=O)O)C(C)(C)CCC1`, the growth is 122% (inactive) and 72.2% (inactive) and 79.7% (inactive).
On the same count and under the same terms, then `CC(C(=O)O)n1cc(C#N)c(=O)[nH]c1=O` (stereo not given), with 83.7% (inactive) and 76.9% (inactive); and `CC1=C(/C=C/C(C)=C/C=C/C(C)=C/C(=O)Nc2ccc(O)cc2)C(C)(C)CCC1`, with 57.6% (inactive).
For `O=C1OC(Oc2ccc(Br)cc2)(c2ccccc2)c2ccccc21` (stereo not given), the growth was 61.2% (inactive) and 77.1% (inactive).
Turning to `CCN(CC)C(=O)c1cccnc1`, the growth is 98.7% (inactive).
Same read-out and setting: then `COc1ccc(-c2cn[nH]c2-c2cc(OC)c(OC)c(OC)c2)cc1N`, with 57.5% (inactive) and 20.3% (inactive); and `COc1cc2c(c(OC)c1OC)-c1ccc(OC)c(=O)cc1[C@@H](NC(C)=O)CC2`, with 35.6% (inactive) and 76.6% (inactive) and 19.3% (inactive).

The test is the same for the next values; noted with them: 30 µM.
Regarding `CNC(=O)c1cc(Oc2ccc(CC(=O)Nc3cc(C(C)(C)C)nn3C)cc2)ccn1`, the growth is 77.9% (inactive).

The test is the same for the next values; noted with them: 100 µM.
Regarding `O=C(O)c1sccc1O`, the growth is 28.5% (inactive).
As to `Cc1[nH]c(-c2nc3ccccc3[nH]2)c(C)c1C(=O)NC(C)C1CCCCC1` (stereo not given), the growth is -98.9% (active).
